Measured values reported in the supplement of paper PMC8728848.
This excerpt belongs to a sample that is enriched for the strongest signals.

What was measured:
Assay in all cases: glycan array binding signal (z-score within array); higher = stronger binding
Settings in all cases: glycan notation: IUPAC condensed, linker removed
[1] = target: Fuc(a1-2)Gal(b1-3)GalNAc(a1-3)[Fuc(a1-2)]Gal(b1-4)GlcNAc
Procedure, shortened: (§1)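 Glycan array binding is given as a within-array Z-score, which can be read as non-binding when negative. The arrays, 3228 of them, came from the Consortium for Functional Glycomics database and were retained only where the protein sequence was available. Z-scores were averaged across arrays of the same protein sequence at different concentrations or buffers and across linkers.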

[2] = target: Fuc(a1-2)Gal(b1-3)GlcNAc(b1-3)Gal(b1-4)Glc
Procedure, shortened: as §1

[3] = target: Fuc(a1-2)Gal(b1-3)GlcNAc(b1-3)[Fuc(a1-3)[Gal(b1-4)]GlcNAc(b1-6)]Gal(b1-4)Glc
Procedure, shortened: as §1

[4] = target: Fuc(a1-2)Gal(b1-4)[Fuc(a1-3)]GlcNAc(b1-3)Gal(b1-4)[Fuc(a1-3)]GlcNAc(b1-3)Gal(b1-4)[Fuc(a1-3)]GlcNAc
Procedure, shortened: as §1

[5] = target: Fuc(a1-2)[Gal(a1-3)]Gal(b1-4)GlcNAc(b1-2)Man(a1-3)[Fuc(a1-2)[Gal(a1-3)]Gal(b1-4)GlcNAc(b1-2)Man(a1-6)]Man(b1-4)GlcNAc(b1-4)GlcNAc
Procedure, shortened: as §1

[6] = target: Fuc(a1-2)[Gal(a1-3)]Gal(b1-4)[Fuc(a1-3)]GlcNAc
Procedure, shortened: as §1

[7] = target: Fuc(a1-2)[GalNAc(a1-3)]Gal(b1-4)[Fuc(a1-3)]GlcNAc
Procedure, shortened: as §1

[8] = target: Fuc(a1-3)[Gal(b1-4)]GlcNAc(b1-4)Gal(b1-4)[Fuc(a1-3)]GlcNAc
Procedure, shortened: as §1

[9] = target: Fuc(a1-3)[Gal(b1-4)]GlcNAc(b1-6)[Gal(b1-3)GlcNAc(b1-3)]Gal(b1-4)Glc
Procedure, shortened: as §1

[10] = target: Fuc(a1-3)[GalNAc(b1-4)]GlcNAc
Procedure, shortened: as §1

[11] = target: Fuc(a1-4)GlcNAc
Procedure, shortened: as §1

[12] = target: Gal(b1-4)Glc6S
Procedure, shortened: as §1

[13] = target: Gal(b1-4)GlcNAc(b1-2)Man(a1-3)[Gal(b1-4)GlcNAc(b1-2)Man(a1-6)]Man(b1-4)GlcNAc(b1-4)GlcNAc
Procedure, shortened: as §1

[14] = target: Gal(b1-4)GlcNAc(b1-2)Man(a1-6)Man(b1-4)GlcNAc(b1-4)GlcNAc
Procedure, shortened: as §1

[15] = target: Gal(b1-4)GlcNAc(b1-3)[Gal(b1-4)GlcNAc(b1-6)]GalNAc
Procedure, shortened: as §1

[16] = target: Gal(b1-4)GlcNAc(b1-6)GalNAc
Procedure, shortened: as §1

[17] = target: Gal3S(b1-3)[Fuc(a1-4)]GlcNAc
Procedure, shortened: as §1

[18] = target: GalNAc(b1-3)Gal(a1-4)Gal(b1-4)GlcNAc
Procedure, shortened: as §1

[19] = target: Glc(b1-4)Glc
Procedure, shortened: as §1

[20] = target: GlcNAc(b1-3)Gal(b1-4)GlcNAc
Procedure, shortened: as §1

[21] = target: GlcNAc(b1-3)[GlcNAc(b1-6)]GalNAc
Procedure, shortened: as §1

[22] = target: GlcNAc(b1-4)Gal(b1-4)GlcNAc
Procedure, shortened: as §1

[23] = target: GlcNAc(b1-4)[GlcNAc(b1-6)]GalNAc
Procedure, shortened: as §1

[24] = target: Kdn(a2-6)Gal(b1-4)GlcNAc
Procedure, shortened: as §1

[25] = target: Man(a1-2)Man(a1-2)Man(a1-3)Man
Procedure, shortened: as §1

[26] = target: Man(a1-2)Man(a1-2)Man(a1-6)[Man(a1-3)]Man
Procedure, shortened: as §1

[27] = target: Man(a1-2)Man(a1-3)Man
Procedure, shortened: as §1

[28] = target: Man(a1-2)Man(a1-3)[Man(a1-2)Man(a1-6)]Man
Procedure, shortened: as §1

[29] = target: Man(a1-2)Man(a1-3)[Man(a1-2)Man(a1-6)]Man(a1-6)[Man(a1-2)Man(a1-2)Man(a1-3)]Man
Procedure, shortened: as §1

[30] = target: Man(a1-2)Man(a1-6)[Man(a1-3)]Man(a1-6)[Man(a1-2)Man(a1-2)Man(a1-3)]Man
Procedure, shortened: as §1

[31] = target: Man(a1-2)Man(a1-6)[Man(a1-3)]Man(a1-6)[Man(a1-2)Man(a1-2)Man(a1-3)]Man(b1-4)GlcNAc(b1-4)GlcNAc
Procedure, shortened: as §1

[32] = target: Man(a1-6)Man
Procedure, shortened: as §1

[33] = target: Man(b1-4)GlcNAc
Procedure, shortened: as §1

[34] = target: Neu5Ac(a2-3)Gal
Procedure, shortened: as §1

[35] = target: Neu5Ac(a2-3)Gal(b1-3)GalNAc(b1-4)[Neu5Ac(a2-3)]Gal(b1-4)Glc
Procedure, shortened: as §1

[36] = target: Neu5Ac(a2-3)Gal(b1-3)GlcNAc(b1-3)Gal(b1-4)GlcNAc
Procedure, shortened: as §1

[37] = target: Neu5Ac(a2-3)Gal(b1-3)GlcNAc(b1-3)GalNAc
Procedure, shortened: as §1

[38] = target: Neu5Ac(a2-3)Gal(b1-4)GlcNAc(b1-3)Gal(b1-4)[Fuc(a1-3)]GlcNAc
Procedure, shortened: as §1

[39] = target: Neu5Ac(a2-3)Gal(b1-4)[Fuc(a1-3)]GlcNAc(b1-3)Gal(b1-4)[Fuc(a1-3)]GlcNAc(b1-3)Gal(b1-4)[Fuc(a1-3)]GlcNAc
Procedure, shortened: as §1

[40] = target: Neu5Ac(a2-6)Gal
Procedure, shortened: as §1

[41] = target: Neu5Ac(a2-6)Gal(b1-4)GlcNAc(b1-3)GalNAc
Procedure, shortened: as §1

[42] = target: Neu5Ac(a2-6)GalNAc
Procedure, shortened: as §1

[43] = target: Neu5Ac(a2-8)Neu5Ac(a2-3)Gal(b1-4)Glc
Procedure, shortened: as §1

B1: CTLY 1 (Homo sapiens), Q6ZS10 (protein)
chain: AITCPEGWLPFEGKCYYFSPSTKSWDEARMFCQENYSHLVIINSFAEHNFVAKAHGSPRVYWLGLNDRAQEGDWRWLDGSPVTLSFWEPEEPNNIHDEDCATMNKGGTWNDLSCYKTTYWICERKGLNDIFEAQKIEWHE
[1]
  glycan array binding signal (z-score): -0.207
[2]
  glycan array binding signal (z-score): -0.241
[3]
  glycan array binding signal (z-score): -0.239
[4]
  glycan array binding signal (z-score): 4.81
[5]
  glycan array binding signal (z-score): -0.174
[6]
  glycan array binding signal (z-score): -0.207
[7]
  glycan array binding signal (z-score): 5.5
[8]
  glycan array binding signal (z-score): 0.526
[9]
  glycan array binding signal (z-score): -0.219
[10]
  glycan array binding signal (z-score): -0.188
[11]
  glycan array binding signal (z-score): -0.24
[12]
  glycan array binding signal (z-score): -0.248
[13]
  glycan array binding signal (z-score): -0.242
[14]
  glycan array binding signal (z-score): -0.226
[15]
  glycan array binding signal (z-score): -0.246
[16]
  glycan array binding signal (z-score): -0.23
[17]
  glycan array binding signal (z-score): 1.29
[18]
  glycan array binding signal (z-score): -0.243
[19]
  glycan array binding signal (z-score): -0.243
[20]
  glycan array binding signal (z-score): -0.237
[21]
  glycan array binding signal (z-score): -0.066
[22]
  glycan array binding signal (z-score): -0.212
[23]
  glycan array binding signal (z-score): 0.086
[24]
  glycan array binding signal (z-score): -0.232
[25]
  glycan array binding signal (z-score): 6.07
[26]
  glycan array binding signal (z-score): 10.1
[27]
  glycan array binding signal (z-score): 1.1
[28]
  glycan array binding signal (z-score): 4.5
[29]
  glycan array binding signal (z-score): 8.68
[30]
  glycan array binding signal (z-score): 4.81
[31]
  glycan array binding signal (z-score): 0.475
[32]
  glycan array binding signal (z-score): -0.228
[33]
  glycan array binding signal (z-score): -0.239
[34]
  glycan array binding signal (z-score): -0.238
[35]
  glycan array binding signal (z-score): -0.231
[36]
  glycan array binding signal (z-score): -0.235
[37]
  glycan array binding signal (z-score): -0.237
[38]
  glycan array binding signal (z-score): -0.238
[39]
  glycan array binding signal (z-score): 1.04
[40]
  glycan array binding signal (z-score): -0.253
[41]
  glycan array binding signal (z-score): -0.235
[42]
  glycan array binding signal (z-score): -0.248
[43]
  glycan array binding signal (z-score): -0.252
